The values that follow come from PubChem BioAssay AID463173 (ICCB-Longwood Screening Facility, Harvard Medical School, 2010).

Out of some 52,000 compounds screened, about 4,300 (8.3%) were called active. Cut-off read from the data, not from the text of the source: active = survival mostly below about 52% (no sharp cut-off); inactive = mostly above about 56%. Many of the other results were omitted from the sample, so actives are more common in it than they were.

This assay has as its system DeltatarO mutant. In words: S. aureus survival, RN4220 and DeltatarO strains – OD600, teichoic acid synthesis inhibitors, primary screen (AID 463173). The following applies: S. aureus RN4220 wild type/DeltatarO growth, OD600, 18 h, stronger effect = lower value, screened at 18.75 µg/mL (by protocol).
Regarding `CCCCOC(=O)c1ccc(NC(=O)c2cc3c(=O)n4cccc(C)c4nc3s2)cc1`, the survival is 66% (inactive).
With `COc1ccccc1CNc1nc(-c2ccco2)nn1S(C)(=O)=O`, the survival is 70% (inactive).
For `COc1ccc(N2CCN(C(=O)NCc3noc4ccccc34)CC2)cc1`, the survival was 42% (inactive).
In the case of `COc1cc(OC)c(C(=O)NCc2nc(-c3ccccc3)no2)cc1OC`, the survival was 41% (active).
On to `COCCCNC(=O)CCCn1c(=O)c2ccccc2n(CC(=O)Nc2ccc(C)cc2Cl)c1=O`, for which the survival was 96% (inactive).
On to `Cc1ccc(NC(=O)C2CCCN(S(=O)(=O)c3cccc4cccnc34)C2)cc1` (stereo not drawn), for which the survival was 102% (inactive).
`Cc1cccc(Cn2c(-c3cccs3)nc3ccccc32)c1`: the survival is 2% (active).
Take `O=C(Nc1ccc(Cl)cc1)c1cc2nc(-c3ccc4c(c3)OCO4)cc(C(F)(F)F)n2n1`: the survival is 83% (inactive).
The result for `Cc1cccc(-c2nc(CCNC(=O)c3ccc(Br)o3)cs2)c1` reads 89% (inactive); that for `CC(C)C(=O)NS(=O)(=O)c1ccc(NC(=O)c2ccco2)cc1`, 90% (inactive); that for `CC(C)(C)c1ccc(-c2ncccc2O)cc1`, 53% (inactive).
As for `Cc1ccc2c(c1)N(CCC(=O)NCc1ccc(F)cc1)C(=O)CO2`, the survival was 62% (inactive).
As for `CC(CCc1ccccc1)NC(=O)Cn1c(=O)nc(-c2ccccc2)c2ccccc21` (stereo not drawn), the figure is 99% (inactive); as for `O=C(Cn1ncc2c3ccccc3n(Cc3ccccc3F)c2c1=O)N1CCCCC1`, 120% (inactive).
As for `CCn1ccc2cc(S(=O)(=O)N3CCC(C(=O)NCCc4ccccc4)CC3)ccc21`, the survival was 102% (inactive).
`Cc1ccc(-c2nc(CS(=O)(=O)CC(=O)NC(C)CCc3ccccc3)c(C)o2)cc1` (stereo not drawn): the survival was 63% (inactive).
For the compound `COc1ccc(CNC(=O)CSc2nc3ccccc3nc2Cc2ccccc2OC)cc1`, the survival was 70% (inactive).
Consider `CCOc1ccc(NC(=O)CNS(=O)(=O)c2ccc(Br)s2)cc1`, for which the survival was 49% (inactive).
As for `CC(=O)Nc1cc2c(cc1C(=O)c1ccccc1)OCCO2`, the survival was 108% (inactive).
As for `COc1ccc(CCNC(=O)c2cc(S(=O)(=O)N3CCCC(C)C3)cn2C)cc1OC` (stereo not drawn), the survival was 47% (active).
Turning to `Cc1ccc(-c2cn3nc(N4CCCC(C(=O)NCc5ccc(F)cc5)C4)sc3n2)cc1` (stereo not drawn), the survival is 86% (inactive).
For `COc1ccc(CCNS(=O)(=O)c2c(C)nc3sccn3c2=O)cc1OC`, the survival is 64% (inactive).
Regarding `CCCCSCCCNC(=O)C1CCN(Cc2nc(-c3ccc(CC)cc3)oc2C)CC1`, the survival is 46% (active).
Regarding `O=C1c2[nH]nc(-c3ccccc3O)c2C(c2ccc(Cl)cc2)N1Cc1ccco1` (stereo not drawn), the survival is -1% (active).
Take `COc1ccc(-c2noc(-c3ccc(N4CCN(C)CC4)c([N+](=O)[O-])c3)n2)cc1`: the survival was 42% (active).
As for `COc1cc(OC)cc(C(=O)Nc2ccc3nc(N4CCCCC4)cc(C)c3c2)c1`, the figure is 31% (active).
As for `Cc1ccc(Cn2nnc3sc4c(c3c2=O)CCC(C)C4)cc1` (stereo not drawn), the figure is 54% (active).
As to `COc1cccc(N2CCN(S(=O)(=O)c3ccc4[nH]c5c(c4c3)CCCC5)CC2)c1`, the survival was 84% (inactive).
As for `Cc1ccccc1OCCSc1nnc(-c2cccs2)o1`, the survival is 106% (inactive).
On to `O=C(Nc1nc2ccccc2n1CCOc1ccccc1Cl)c1ccccc1`, for which the survival is 17% (active).
For the compound `CCC(C(=O)NC1CCCC1)N(C(=O)c1snc(C(N)=O)c1N)c1ccccc1` (stereo not drawn), the survival is 73% (inactive).
As for `CCCCOc1ccc(-c2cc3c(=O)n(CC(=O)Nc4ccc(Cl)cc4Cl)ccn3n2)cc1`, the figure is 133% (inactive).
As for `O=C(NC1CCCCC1)C(c1cccs1)N(Cc1ccco1)C(=O)C1COc2ccccc2O1` (stereo not drawn), the figure is 96% (inactive).
As to `Cc1ccccc1Cn1c(=O)n(CCCCC(=O)NCc2ccccc2Cl)c(=O)c2ccccc21`, the survival was 93% (inactive).
The result for `O=C(NCCn1cc(SCc2ccc(C(F)(F)F)cc2)c2ccccc21)c1cccs1` reads 95% (inactive); that for `N#C/C(=C\c1ccc(-c2ccc(C(=O)O)cc2)o1)c1nc2ccccc2[nH]1`, 77% (inactive); that for `O=C(Nc1ccccc1C(=O)OCc1cc(=O)n2c3c(sc2n1)CCCC3)c1ccc(F)cc1`, 106% (inactive).
Regarding `CCc1ccccc1NC(=O)c1cc2nc(-c3ccc(OC)c(OC)c3)cc(C(F)(F)F)n2n1`, the survival was 52% (active).
As to `COc1ccccc1CNC(=O)c1c(O)nc2c(C)cccn2c1=O`, the survival was 69% (inactive).
Consider `O=C(Cn1c(=O)nc(-c2ccccc2)c2cc(Cl)ccc21)N1CCN(c2ccc(F)cc2)CC1`, for which the survival was 99% (inactive).
The result for `CCc1ccc(C(=O)c2cnc3ccc(F)cc3c2S(=O)(=O)c2ccccc2)cc1` reads 123% (inactive); that for `COc1cc2c(C(=O)N3CCN(c4ccc(C)cc4)C(C)C3)cn(CC(C)C)c(=O)c2cc1OC` (stereo not drawn), 47% (inactive); that for `Cc1cccc(C)c1NC(=O)C1CCN(S(=O)(=O)c2cccc3nsnc23)CC1`, 89% (inactive).
In the case of `Cc1nc(-c2ccccc2)sc1CCNC(=O)C(=O)Nc1ccc(F)c(Cl)c1`, the survival is 6% (active).
For the compound `CCOC(=O)c1c(NC(=O)C(C)Sc2cn(CCNC(=O)c3ccc(OCC)cc3)c3ccccc23)sc2c1CCC2` (stereo not drawn), the survival was 92% (inactive).
With `Fc1ccc(-n2cc(-c3ccccc3)c3c(NC4CCCCC4)ncnc32)cc1`, the survival is 85% (inactive).
On to `COc1ccccc1Nc1ncnc2c1nc1n2CCCCC1`, for which the survival is 128% (inactive).
With `CC(=O)N1CCCc2ccc(NS(=O)(=O)c3cccc(Cl)c3)cc21`, the survival is 80% (inactive).
For `CCOC(=O)C(Cc1c[nH]c2ccccc12)NC(=O)COc1ccc(CC)cc1` (stereo not drawn), the survival was 33% (active).
Regarding `Cc1c(-c2nsc(NC(=O)c3cccs3)n2)nnn1-c1ccc(Br)cc1`, the survival was 77% (inactive).
Regarding `O=C(CCSCc1cccc(Cl)c1)NCc1ccc(F)cc1Cl`, the survival is 102% (inactive).
For the compound `Cc1cccc2sc(N3CCN(C(=O)CS(=O)(=O)c4ccc(F)cc4)CC3)nc12`, the survival is 102% (inactive).
Take `O=C(c1ccc2c(c1)N(Cc1ccc(Cl)cc1)C(=O)c1ccccc1S2(=O)=O)N1CCOCC1`: the survival is 96% (inactive).
For `CCN(C(=O)c1cccs1)c1nnc(-c2cccc(C)c2)s1`, the survival is 93% (inactive).
Regarding `O=C(O)CCCN1CCCC1=O`, the survival was 81% (inactive).
As for `CCc1ccc(CNC(=O)CN2C(=O)c3cccnc3Oc3ccc(C)cc32)cc1`, the survival was 72% (inactive).
In the case of `Fc1ccc(C(NCCc2ccc(Cl)cc2)c2nnc(-c3ccccc3)o2)c(Cl)c1` (stereo not drawn), the survival was -2% (active).
For the compound `COC(=O)c1ccccc1NC(=O)CN1C(=O)COc2ccccc21`, the survival is 69% (inactive).
Turning to `Cc1c(C(=O)N(Cc2ccccc2F)C2CCS(=O)(=O)C2)oc2ccccc12` (stereo not drawn), the survival is 84% (inactive).
In the case of `CCC(C(=O)N1CCN(c2cc(Cl)ccc2C)CC1)n1nc(C)n2c(cc3occc32)c1=O` (stereo not drawn), the survival was 69% (inactive).
With `CCCC1=Nc2cc(C(=O)NCc3ccc(OC)cc3)ccc2Sc2ccc(C)cc21`, the survival is 70% (inactive).
For `COc1ccc(NC(=O)c2c(NC(=O)c3cccc(C)c3)sc3c2CCCC3)cc1`, the survival is 75% (inactive).
For the compound `O=C(CSCc1ccccc1Cl)N1CCN(c2ccc(F)cc2)CC1`, the survival is 46% (active).
Take `COc1ccccc1/C=C/C(=O)N1CCC(C(N)=O)CC1`: the survival was 99% (inactive).
With `Cc1ccc(C(=O)NCCSc2c[nH]c3ccccc23)cc1C`, the survival is 46% (active).
As for `Cn1c(CNc2nc(-c3ccccc3)cs2)nnc1SCC(=O)c1ccccc1`, the survival is 51% (active).
Consider `CCc1cc(C(=O)Nc2c(C)nn(Cc3ccccc3Cl)c2C)no1`, for which the survival was 69% (inactive).
As for `Cc1cc(-c2nc3ncccc3o2)ccc1NC(=O)c1ccc(Br)cc1`, the figure is 174% (inactive); as for `CC(NC(=O)c1nn(C)c2c1CSc1ccccc1-2)c1ccccc1` (stereo not drawn), 76% (inactive).
On to `O=c1c(S(=O)(=O)c2ccccc2)cn(Cc2ccccc2)c2cc(N3CCOCC3)c(F)cc12`, for which the survival was 85% (inactive).
`CCN1CCN(C(=O)c2ccc3c(c2)N(Cc2ccccc2)C(=O)c2ccccc2S3(=O)=O)CC1`: the survival is 129% (inactive).
For `COc1ccc(CNC(=O)c2cc3c(s2)-c2ccccc2OC3)cc1`, the survival is 64% (inactive).
Regarding `Cc1c(Cl)cccc1-n1c(SCC(=O)NCc2ccccc2)nc2n[nH]c(C)c2c1=N`, the survival is 126% (inactive).
For `NC(=O)c1cc(S(=O)(=O)NCC2CCC(C(=O)Nc3ccc(Cl)cc3)CC2)cs1` (stereo not drawn), the survival is 66% (inactive).
As to `CCc1cccc(NC(=O)c2c(C)oc3nc(C)nc(N4CCCC4)c23)c1`, the survival is 103% (inactive).
For `CC(=O)c1c(C)n(-c2cccc(Cl)c2)c2ccc(OC(=O)c3ccccc3)cc12`, the survival is 77% (inactive).
As for `COc1ccc(NC(=O)Cn2c(CCC(=O)O)ccc2-c2ccccc2)cc1Cl`, the survival is 61% (inactive).
For `Cc1ccc(NC(=O)Cn2c(=O)n(Cc3ccc(F)cc3)c(=O)c3cccnc32)cc1C`, the survival was 91% (inactive).
`COc1cccc(CNC(=O)c2ccc(Cn3c(SCc4ccccc4)nc4cccnc43)cc2)c1`: the survival is 74% (inactive).
Consider `COc1cc(-c2cc(OC)c3c(C)oc(C)c3c(=O)c2)ccc1OC(=O)c1ccc(C)cc1`, for which the survival is 88% (inactive).
Consider `CC1CCN(c2oc(-c3ccc(COc4ccc(Cl)cc4)o3)nc2C#N)CC1`, for which the survival is 81% (inactive).
The result for `COC(=O)c1c(NC(=O)c2ccc(Cl)c(Cl)c2)sc2c1CCCC2` reads 63% (inactive); that for `O=C(NC1CCCCC1)N1CCN(c2ccccn2)CC1`, 94% (inactive).
For the compound `COc1ccc(OC)c(CCNC(=O)c2cc3c(=O)n(C)c4ccccc4c3n2C)c1`, the survival is 43% (active).
Turning to `Cc1[nH]c2ccccc2c1C1(O)C(=O)N(Cc2ccccc2)c2ccc(Cl)cc21` (stereo not drawn), the survival was 24% (active).
As to `Cc1ccc(CNC(=O)c2ccc3c(c2)c(C)c(C)n3Cc2ccc(Cl)cc2)o1`, the survival is 75% (inactive).
With `CC(C)(C)c1ccc(-c2nc3cc(NC(=O)c4cccc(Br)c4)ccc3o2)cc1`, the survival is 73% (inactive).
The result for `Cc1cccc(Cn2c(SCc3ccc(C(=O)NC4CCCC4)cc3)nc3ccncc32)c1` reads 54% (active); that for `COCCN1C(=O)N(c2cccc(OC)c2)C(=O)C1CC(=O)Nc1ccccc1` (stereo not drawn), 139% (inactive).
With `CN(C)CCCN(C(=O)c1ccc2c(c1)OCCO2)c1nc2ccccc2s1`, the survival is 94% (inactive).
Turning to `CC(C)OC(=O)Cn1nnc(-c2ccccc2)n1`, the survival was 82% (inactive).
As for `COc1cc(NC(=O)CSc2nc(C)c(C(=O)Nc3ccccc3)c(-c3ccc(OC)c(OC)c3)c2C#N)c(OC)cc1Cl`, the survival was 61% (inactive).
As for `Cc1ccc(OCCOCCn2c(-c3ccc(Cl)cc3)nc3ccccc3c2=O)cc1`, the figure is 39% (active).
